SW480 rerep: A quantitative high throughput screen for small molecules that induce DNA re-replication in SW480 colon adenocarcinoma cells; SW480 DNA re-replication, Hoechst DNA content imaging, 48 h; Potency, µM (series often up to 46.1 µM), for inactives: at the highest dose re-replication activation, most hits filed as activators; hit rate 1.8% among 340,000; also: potency is read from the fitted curve at half-maximal effect; % of control where 0% means no effect; nearly all actives have a fitted effect of over 55% in size
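Hoechst fluorescence of nuclei (405 nm excitation, 500-530 nm emission) measured by plate-scanning imager after 48 hr compound exposure at 37 C; re-replication scored as increased number of nuclei with elevated intensity.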
DT40 TDP1 CPT: qHTS for Inhibitors of human tyrosyl-DNA phosphodiesterase 1 (TDP1): qHTS in cells in presence of CPT; chicken DT40 Tdp1-/-;hTDP1 cells + 20 nM CPT, ATP luminescence, 48 h; Potency, µM (titrated, usually from 46.2 µM), without a hit: top-dose activity change, negative = growth inhibition, usual class: inhibitors; hit rate 12% among 420,000; also: potency is read from the fitted curve at half-maximal effect; % is scaled to controls: 0 for no effect and ±100 for the full control effect; nearly all actives have a fitted effect of over 55% in size
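Chicken DT40 Tdp1-/- cells stably complemented with human TDP1 were seeded at 400 cells/well in medium containing 20 nM camptothecin, exposed to pin-transferred compounds, and grown at 37 °C for at least 48 hr. Viability was read as ATP luminescence.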
Chronic BCR inh: qHTS Assay to Find Inhibitors of Chronic Active B-Cell Receptor Signaling. AID 493014, 2011. ABC-DLBCL IkBa-CBG/CBR reporter, luminescence ratio, 4 h. Potency, µM (series often up to 46.1 µM), inactives show top-dose activity change, negative = inhibition, actives largely listed as inhibitors. hit rate 0.05% among 340,000; active = well fitted inhibition curve with a large enough effect in the signal ratio, with a control signal flat, not every such curve was filed as active; inconclusive = small, poorly fitted or top-dose-only effect, or effect the other way, or a change in a side signal; the % refers to the signal ratio;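 also: potency is read from the fitted curve at half-maximal effect; plate controls were basal doxycycline-induced cells for no effect and cells given 10 µM MG132 for full effect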
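Compounds up to 46 uM were incubated four hours with TMD8 cells whose green CBG68 luciferase is fused to IkappaBalpha; red CBR luminescence normalised the signal, and concentration-effect curves were fitted to fusion, red and ratio data.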
MCF10A rereplic: A quantitative high throughput screen for small molecules that induce DNA re-replication in MCF 10a normal breast cells. MCF 10A DNA re-replication, Hoechst nuclear intensity, 48 h. Potency, µM (series often up to 46.1 µM), for inactives: at the highest dose activity, positive = re-replication, usual class: activators. hit rate 2.9% among 350,000. AID 624296, 2012; also: potency is read from the fitted curve at half-maximal effect; % of control where 0% means no effect; nearly all actives have a fitted effect of over 50% in size
IL1B secr inh: qHTS for Inhibitors of Inflammasome Signaling: IL-1-beta AlphaLISA Primary Screen. hit rate 4.7% among 360,000. THP-1 LPS/ATP IL-1B secretion, AlphaLISA, 16 h; stronger effect = lower value. AID 743279, 2014. activity change, % at 57.5 µM; in the data active = activity change below about -50%; inconclusive = mostly about -30% to -49%; also: % is scaled to controls: 0 for no effect and ±100 for the full control effect
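Secreted IL-1B measured by AlphaLISA bead assay after 16 h compound exposure of THP-1 cells; compounds (final up to 57.5 uM) added 1 h before LPS (250 ng/mL) and ATP (1.25 mM) stimulation; lower signal means less secretion.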
DT40 TDP1 no CPT: qHTS for Inhibitors of human tyrosyl-DNA phosphodiesterase 1 (TDP1): qHTS in cells in absence of CPT; hit rate 15% among 420,000; DT40 Tdp1-/- hTDP1 cells, no CPT, ATP luminescence, 48 h; Potency, µM (titrated, usually from 46.2 µM), inactives show top-dose activity change, negative = growth inhibition, usual class: inhibitors; AID 686978, 2013; also: potency is read from the fitted curve at half-maximal effect; % is scaled to controls: 0 for no effect and ±100 for the full control effect; nearly all actives have a fitted effect of over 55% in size
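Cells were dispensed at 400 per well, compounds added by pin tool, plates incubated ≥48 hr at 37 °C, then CellTiter-Glo added for 30 min at room temperature before luminescence reading. Line: DT40 Tdp1-/- complemented with hTDP1; camptothecin omitted.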
Active calls of the source: *; ? = inconclusive; nt = no result given; [ ] = remark or other dose. Most compounds without a hit are left out; they make up all but 19% or so of the library. Unless noted, calls follow the shape of the dose curve; as a rule, active = well fitted curve in the direction sought with a large enough effect; inconclusive = small, poorly fitted or top-dose-only effect, or another doubt; inactive = no such curve, though single readings can be large; an effect the other way counts as inactive or inconclusive.

SMILES	SW480 rerep	DT40 TDP1 CPT	Chronic BCR inh	MCF10A rereplic	IL1B secr inh	DT40 TDP1 no CPT
COc1ccc(-c2nc(CSCC(=O)N3CCN(c4ccc(OC)cc4)CC3)c(C)o2)cc1	nt	?	nt	nt	nt	10µM*
CNC(=S)Nc1ccc(N2CCN(c3ccc(C(F)(F)F)cn3)CC2)nc1	1%	?	0%	13%	-1	26µM*
O=C(Nc1ccc(F)c(Cl)c1)C1Cc2c(-c3ccc(Cl)cc3)ccnc2O1 (centres undefined)	nt	16µM*	nt	nt	-16	?
S=C(NCc1ccco1)NC1CCCc2ccccc21 (centres undefined)	-21%	?	6%	6%	-4	?
COC(=O)CCC(C)C1CCC2C3CCC4CC(O)CCC4(C)C3CC(O)C12C (centres undefined)	1%	13µM*	nt	21µM*	-11	21µM*
Cc1ccc(C(=O)NCc2ccc(F)cc2)cc1NC(=O)c1nsc2ccccc12	nt	?	nt	nt	nt	23µM*
O=C(CSC1CS(=O)(=O)c2cc([N+](=O)[O-])ccc21)NNC(=O)c1ccccc1 (centres undefined)	9.2µM*	13µM*	-13%	?	-8	21µM*
Cn1ncc(Cl)c1C(=O)NC(=S)Nc1sc2c(c1C#N)CCCCC2	-6%	21µM*	-6%	7%[9.22 µM]	6	?
COc1cc(CN2CCC(CO)(Cc3cccc(C(F)(F)F)c3)CC2)ccc1F	?	21µM*	?	?	-52*	23µM*
CCCOc1ccc(C2C(=O)N(C3CCCCCC3)CC(=O)N2Cc2ccc(OC)cc2)cc1OC (centres undefined)	nt	?	2%	nt	nt	23µM*
O=C(CSc1cn(CCNC(=O)c2cccs2)c2ccccc12)NC1CCCC1	-5%	16µM*	7%	-11%	-7	16µM*
Cn1ccc2c(-c3ccc(F)nc3)cc3c(c21)C1CCC3O1 (centres undefined)	nt	?	nt	nt	55	?
CCN1C(=O)[C@H]2[C@@H](c3ccc(C)cc3)N[C@]3(CCCN(Cc4ccc(Cl)cc4)C3=O)[C@H]2C1=O	nt	?	nt	nt	14	21µM*
O=C(Cc1ccccc1[N+](=O)[O-])NCC(O)c1ccc2c(c1)OCO2 (centres undefined)	-3%	-4%	nt	-2%	7	-12%
Cc1nnc(-c2ccccc2)nc1N(C)C	0%	1%	?	0%	-1	-16%
COc1ccc(N2CCN(C(=O)C(=O)c3cccc([N+](=O)[O-])c3)CC2)cc1	nt	?	nt	nt	8	?
COc1ccc(COC(=O)c2ccc(Br)c(S(=O)(=O)N3CCOCC3)c2)cc1F	-1%	?	7%	18%	6	?
COc1cccc(CNS(=O)(=O)c2ccc(N3CCCCS3(=O)=O)cc2)c1	nt	23µM*	nt	nt	nt	16µM*
COC(=O)c1cc(NC(=O)CCc2c(C)nc3c(c(C)nn3C(C)(C)C)c2C)cc(C(=O)OC)c1	nt	-20%	nt	nt	nt	?
CCOC(=O)c1cc(OCc2csc(-c3ccccc3)n2)cc(C(=O)OCC)c1	nt	-27%	nt	nt	nt	-27%
CC(C)C1Cc2ccccc2-c2[nH]c(=S)[nH]c(=O)c21 (centres undefined)	-38%	0%	nt	?	nt	6%
O=C(Cc1ccc([N+](=O)[O-])cc1)OCc1c(F)cccc1Cl	-9%	2%	?	8%	-4	0%
CCOc1ccccc1Nc1nc2ccccc2n2cnnc12	-16%	7%	4%	2%	18	?
CC1=CN2C(=N)/C(=C/c3ccc(Sc4ccc(Cl)cc4)o3)C(=O)N=C2S1	0%	9%	5%	?	-69*	-19%
NCCCC(O)(P(=O)(O)O)P(=O)(O)O	-10%	-24%	nt	-1%	nt	-12%
SMILES	SW480 rerep	DT40 TDP1 CPT	Chronic BCR inh	MCF10A rereplic	IL1B secr inh	DT40 TDP1 no CPT
COc1ccc(OCCOC(=O)CN2C(=O)NC3(CCCC3)C2=O)cc1	-8%	?	-15%	3%	?	-17%
CCC(C(=O)NC1CCCC1)N(Cc1cccs1)C(=O)Cn1nnc(-c2ccc(OC)c(OC)c2)n1 (centres undefined)	0%	-22%	-5%	-3%	?	?
COc1c(Cl)c(=O)oc2ccc(Cl)cc12	nt	-14%	nt	nt	9	-2%
Clc1ccc2nccnc2c1	nt	1µM*	nt	nt	nt	0.79µM*
COc1cc2[nH]c(=S)n(N(C(C)=O)C(C)=O)c(=O)c2cc1OC	-12%	-21%	?	?	27	-11%
CC(=O)Nc1cccc(C(=O)OC(C(=O)c2ccc(C)c(C)c2)c2ccccc2)c1 (centres undefined)	10%	16µM*	17%	11%	-8	16µM*
COc1ccc(C(=O)NCCNc2ccc([N+](=O)[O-])cc2)cc1	-2%	-26%	2%	-3%	-7	?
O=C(NCCCN1CCOCC1)C(=O)N/N=C/c1c(Cl)cccc1Cl	-11%	0%	-1%	-4%	0	-4%
Cc1cc(C)n(C(C[N+](=O)[O-])c2ccc(Cl)cc2)n1 (centres undefined)	?	2.3µM*	?	15µM*	?	2.3µM*
CCOC(=O)c1sc(NC(=O)c2cc(-c3ccccc3)nc3ccccc23)c(C#N)c1C	0%	7.3µM*	0%	2.6µM*	-62*	5.8µM*
O=C(NC1CCCC1)c1ccc2c(=O)n(Cc3ccccc3)c(SCc3cccc(F)c3)nc2c1	nt	-27%	nt	nt	nt	?
CCOc1cc(-c2ccc(OC(=O)c3ccccc3)c(OC)c2)cc(=O)c2c(C)oc(C)c12	nt	6.5µM*	nt	nt	nt	5.8µM*
COc1ccc(C2C(=O)N(C3CCCCCC3)CC(=O)N2Cc2ccc(C)cc2)cc1OC (centres undefined)	nt	23µM*	?	nt	nt	23µM*
O=C(NC(=S)N1CCN(Cc2ccccc2)CC1)c1cccnc1	1%	16µM*	-1%	-1%	17	21µM*
CC(=O)N1CCN(C(=O)c2[nH]c(C(F)(F)F)nc2-c2ccccc2)CC1	nt	-4%	nt	nt	0	-13%

Screening results (PubChem BioAssay)
